Source: PubChem BioAssay
Sampled rows, rich in hits. Any-hit rate of the full collection: about 4.8%.
S2 tox – cell viability loss in ATXN counter-screen; S2 cells (HEK-293 line with an ATXN2-luciferase reporter) viability, CellTiter-Fluor protease fluorescence, 24 h; Potency, µM (doses to about 56.7 µM), actives largely listed as cytotoxic; 0.49% of 400,000 active; AID 651635; note: potency is the fitted concentration of half-maximal effect; nearly all actives have a fitted effect of over 40% in size
DRD3 agonist – agonists of human D3 dopamine receptor. AID 652048. D3R DiscoveRx beta-arrestin cells, luminescence, 90 min. max activation, %. 0.58% of 410,000 active; in the data active = max activation above about 30%; note: 0% is about no effect
Target sequence (P35462 whole entry, looked up): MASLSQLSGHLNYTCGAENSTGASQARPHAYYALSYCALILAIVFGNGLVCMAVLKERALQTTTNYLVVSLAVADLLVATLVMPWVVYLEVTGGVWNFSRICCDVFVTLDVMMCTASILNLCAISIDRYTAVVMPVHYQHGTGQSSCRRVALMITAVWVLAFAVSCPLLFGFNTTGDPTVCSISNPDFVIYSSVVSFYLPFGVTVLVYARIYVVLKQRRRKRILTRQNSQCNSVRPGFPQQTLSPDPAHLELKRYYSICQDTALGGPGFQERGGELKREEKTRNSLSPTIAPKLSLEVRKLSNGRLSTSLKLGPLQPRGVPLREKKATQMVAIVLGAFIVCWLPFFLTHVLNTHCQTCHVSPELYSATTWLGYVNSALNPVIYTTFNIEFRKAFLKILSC
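Agonist mode: compounds and dopamine controls were applied to plated cells for 90 min at 37 degrees C after an overnight attachment at 1500 cells/well. Luminescent read-out followed 30 - 60 minutes at room temperature with DiscoveRx detection reagent.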
TGFb inhibitor – blocks TGF-b signaling | HepG2 CAGA-GFP TGF-b/SMAD3 reporter, GFP fluorescence, 18 h; TGF-beta stimulated, 500 pg/mL final | Potency, µM (doses to about 46.1 µM), for the others: top-dose activity, negative = inhibition, usual class: inhibitors | 1.2% of 410,000 active | AID 588855; note: potency is the fitted concentration of half-maximal effect; % is set by controls: 0 for no effect and ±100 for the full control effect; nearly all actives have a fitted effect of over 65% in size
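Smad-responsive CAGA-GFP expression was quantified in HEPG2 cells exposed to compounds and 500 pg/mL final TGF-beta for 18 h at 37 degrees C; unstimulated wells defined full inhibition.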
HepG2 viability – kills HepG2 cells in TGF-b inhibitor counter-screen | HepG2 CAGA-GFP viability, ATP luminescence, 18 h | Potency, µM (series often up to 46.1 µM), without a hit: top-dose activity change, negative = cytotoxicity, hits mostly cytotoxic | 0.76% of 410,000 active; note: potency is the fitted concentration of half-maximal effect
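HepG2 CAGA-GFP cells (1000/well, DMEM with 1% FBS) received compound, then TGF-beta at 500 pg/mL final, and were incubated 18 hours at 37 degrees C. Viability was read by CellTiter-Glo luminescence. Media-only wells were set as complete cell-killing and DMSO as no toxicity.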
DRD3 antagonist – D3 dopamine receptor (human) antagonism; max response, negative = inhibition, %; P35462; D3R cells, DiscoveRx beta-arrestin luminescence, antagonist mode; stronger effect = lower value; 2.5% of 360,000 active; in the data active = max response below about -50%; inconclusive = no clear call, values can overlap the other calls; note: % is set by controls: 0 for no effect and ±100 for the full control effect
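Cells plated overnight at 1500 cells/well, then exposed to library compounds with dopamine controls for 90 minutes at 37 degrees C. DiscoveRx reagent added for 30–60 minutes at room temperature; luminescence read, quantitative HTS format.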
ATXN2 expr inh – reduces ATXN2 reporter expression in HEK-293 cells. HEK-293 ATXN2-luciferase reporter, luminescence, 24 h. Potency, µM (titrated, usually from 57 µM), without a hit: at the top dose activity change, negative = inhibition, actives largely listed as inhibitors. 0.72% of 360,000 active; note: potency is the fitted concentration of half-maximal effect; % is set by controls: 0 for no effect and ±100 for the full control effect; nearly all actives have a fitted effect of over 55% in size
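qHTS (up to 57 uM final) was run with 24 h compound exposure of reporter cells at 37 °C. Each well was multiplexed: SteadyGlo luminescence measured ATXN2-luciferase expression after a fluorogenic Gly-Phe-AFC viability readout (25 uM final).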
* = called active by the depositor. Unless noted, calls come from the whole dose curve; as a rule, active = well fitted curve in the direction sought with a large enough effect; inconclusive = small, poorly fitted or top-dose-only effect, or another doubt; inactive = no such curve, though single readings can be large; an effect the other way counts as inactive or inconclusive.

CC(C)(C)n1nnnc1C(c1cccs1)N1CCN(Cc2ccccc2)CC1 (stereo not given) was read as S2 tox inactive, DRD3 agonist -26, TGFb inhibitor 24%, HepG2 viability -5%, DRD3 antagonist -26 and ATXN2 expr inh -19%.
Screening CC(C)(C)c1ccc(C(=O)Nc2nnc(C3=COCCO3)o2)cc1 returned S2 tox inconclusive, DRD3 agonist -14, TGFb inhibitor -12%, HepG2 viability -26%, DRD3 antagonist -71* and ATXN2 expr inh -9%.
Cc1cc(C)cc(NS(=O)(=O)c2ccc3[nH]cc(C(=O)NC4CCCCC4)c(=O)c3c2)c1 was read as S2 tox inconclusive, DRD3 agonist 6, TGFb inhibitor inconclusive, HepG2 viability 11µM* and ATXN2 expr inh inconclusive.
Screening Cc1ccc2ccc(C(Nc3ccccc3)c3ccccc3)c(O)c2n1 (stereo not given) returned DRD3 agonist -20 and DRD3 antagonist inconclusive.
CCOC(=O)CN(Cc1cc(OC)cc(N(C)C)c1OC)C(=O)C1CC(CO[Si](C)(C)C(C)(C)C)=CN1C(=O)OC(C)(C)C (stereo not given) was read as TGFb inhibitor inconclusive and HepG2 viability -15%.
For Cc1cc(Br)cn2c(Cc3ccccc3C(F)(F)F)c(-c3ccccc3)nc12 the results were S2 tox inactive, DRD3 agonist 0, DRD3 antagonist 25 and ATXN2 expr inh 21%.
For O=C1c2ccccc2C(=O)N1CCc1csc(-c2ccc(F)cc2)n1 the results were S2 tox inactive, DRD3 agonist 30*, TGFb inhibitor 9%, HepG2 viability -2%, DRD3 antagonist -11 and ATXN2 expr inh 1%.
Cc1ccccc1[C@@]1(C)ON(c2ccccc2C(F)(F)F)C1=O was read as S2 tox inconclusive, DRD3 agonist 12, TGFb inhibitor inconclusive, HepG2 viability 1%, DRD3 antagonist -1 and ATXN2 expr inh inconclusive.
For COC(=O)c1ccc(C2C(C(C)=O)=C(C)Nc3ncnn32)cc1 (stereo not given) the results were S2 tox inactive, DRD3 agonist -3, TGFb inhibitor 2%, HepG2 viability -6%, DRD3 antagonist -74* and ATXN2 expr inh 0%.
For COc1ccccc1C(CNC(=O)c1cccc(S(=O)(=O)Nc2ccc(C)cc2)c1)N1CCCC1 (stereo not given) the results were S2 tox inconclusive, DRD3 agonist -19, TGFb inhibitor -7%, HepG2 viability -18%, DRD3 antagonist -9 and ATXN2 expr inh -8%.
Screening CCn1c(SCC(=O)Nc2ccc(C(C)=O)cc2)nc2nc3c(cc2c1=O)CCCC3 returned S2 tox 28µM*, DRD3 agonist 30*, TGFb inhibitor 3%, HepG2 viability -19%, DRD3 antagonist 44 and ATXN2 expr inh inconclusive.
For Cc1ccccc1-c1ccc(CN2C(C(C)C)C(=O)N(Cc3cn(CCC4OCCO4)nn3)CCS2(=O)=O)cc1 (stereo not given) the results were S2 tox inconclusive, DRD3 agonist 6, TGFb inhibitor inconclusive, HepG2 viability 0%, DRD3 antagonist 8 and ATXN2 expr inh inconclusive.
For C=CC[n+]1c(/C=C/c2ccc(OC(C)=O)c(OC)c2)ccc2ccccc21 the results were S2 tox 16µM*, DRD3 agonist 0, TGFb inhibitor -5%, HepG2 viability -56% and DRD3 antagonist 2.
For CCCn1c(Sc2nc3c(c(=O)[nH]c(=O)n3C)n2CCC)nc2c1c(=O)[nH]c(=O)n2C the results were S2 tox inactive, DRD3 agonist 0, TGFb inhibitor -22%, HepG2 viability 3%, DRD3 antagonist -57* and ATXN2 expr inh 9%.
Screening CC(C)Oc1ccccc1C1CC(=O)Nc2cc3c(cc21)OCCO3 (stereo not given) returned S2 tox inconclusive, DRD3 agonist 36*, TGFb inhibitor -47%, HepG2 viability -5%, DRD3 antagonist 23 and ATXN2 expr inh -10%.
Screening COc1ccc(-n2nc(C(=O)NCC(=O)Nc3cc(Cl)c(OC)cc3OC)c3ccccc3c2=O)cc1 returned S2 tox inactive, DRD3 agonist 4, TGFb inhibitor 14%, HepG2 viability 22%, DRD3 antagonist -1 and ATXN2 expr inh -14%.
Screening CC1CN(C(=O)COC(=O)c2cncc(Br)c2)CC(C)O1 (stereo not given) returned S2 tox inactive, DRD3 agonist 1, TGFb inhibitor 12%, HepG2 viability -1% and DRD3 antagonist -54*.
Cc1cc2oc(=O)c(CC(=O)NCCc3ccccc3F)c(C)c2c2occ(C(C)(C)C)c12 was read as DRD3 agonist -15, TGFb inhibitor inconclusive and HepG2 viability -16%.
Screening COc1ccc(/C=N/Nc2cc(C)nc(NS(=O)(=O)c3ccc(C)cc3)n2)cc1 returned S2 tox inactive, DRD3 agonist 16, TGFb inhibitor 13µM*, HepG2 viability -46%, DRD3 antagonist -15 and ATXN2 expr inh -4%.
For COC(=O)c1ccc2nc(-c3ccco3)c(Cc3ccc(OC)cc3C)n2c1 the results were S2 tox inconclusive, DRD3 agonist 5, TGFb inhibitor 13µM*, HepG2 viability -31%, DRD3 antagonist 7 and ATXN2 expr inh -5%.
For CSCCC(NC(=O)c1cccc([N+](=O)[O-])c1)c1nc2ccccc2[nH]1 (stereo not given) the results were S2 tox inactive, DRD3 agonist -26, TGFb inhibitor -5%, HepG2 viability -6%, DRD3 antagonist -53* and ATXN2 expr inh -1%.
`O=C(Cn1cc(C(=O)C(F)(F)F)c2ccccc21)Nc1ccccc1F` gave S2 tox inconclusive, DRD3 agonist -9, TGFb inhibitor 9%, HepG2 viability 11µM*, DRD3 antagonist 2 and ATXN2 expr inh -45%.
Cc1ccc(S(=O)(=O)NCCc2nnc3ccc(SCc4ccccc4F)nn23)cc1 was read as DRD3 agonist 9, TGFb inhibitor -12% and HepG2 viability -22%.
